Laboratory results taken from paper PMC5349851, “Combinatorial bZIP dimers display complex DNA-binding specificity landscapes”.

Tests used:
Assay in all cases: SELEX-seq (CSI, HT-SELEX, round 3); SELEX-seq: 1x PBS (10 mM phosphate, 137 mM NaCl, 2.7 mM KCl) pH 7.6, 2.5 mM DTT, 50 ng/ul poly dI-dC, 0.1% BSA, 50 nM biotinylated bZIP (1:3 with partner for heterodimers), 100 nM library, room temperature, 1 h, 3 rounds; high values mean tight binding
Conditions in all cases: protein: recombinant;recombinant; copies: 1;1; dsDNA, one strand shown
ATF5;CREBZF = biological target: T1, ATF5;CREBZF (Homo sapiens;Homo sapiens, UniProt Q9Y2D1;Q9NS37 199-275;195-272, |)
T1 sequence 1: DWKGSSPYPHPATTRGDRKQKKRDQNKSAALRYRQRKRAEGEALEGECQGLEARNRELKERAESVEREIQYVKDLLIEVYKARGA
T1 sequence 2: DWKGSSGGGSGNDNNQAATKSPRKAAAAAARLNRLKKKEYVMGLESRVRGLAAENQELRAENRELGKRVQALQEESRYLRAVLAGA

ATF6B;ATF6B = ATF6B;ATF6B (Homo sapiens;Homo sapiens, UniProt Q99941;Q99941 316-391;316-391, |)
ATF6B;ATF6B, sequence (Q99941 other isoform, or with tags, fused parts or gaps |, chain 1 of 2): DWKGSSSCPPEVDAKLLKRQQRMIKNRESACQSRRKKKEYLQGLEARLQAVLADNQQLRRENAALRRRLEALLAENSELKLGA
ATF6B;ATF6B, sequence (Q99941 other isoform, or with tags, fused parts or gaps |, chain 2 of 2): as the sequence (Q99941 other isoform, or with tags, fused parts or gaps |, chain 1 of 2) above

ATF6;ATF6 = ATF6;ATF6 (Homo sapiens;Homo sapiens, UniProt P18850;P18850 297-371;297-371, |)
ATF6;ATF6, sequence (P18850 other isoform, or with tags, fused parts or gaps |, chain 1 of 2): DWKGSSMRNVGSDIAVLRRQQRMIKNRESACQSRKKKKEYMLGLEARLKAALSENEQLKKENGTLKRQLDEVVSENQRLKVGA
ATF6;ATF6, sequence (P18850 other isoform, or with tags, fused parts or gaps |, chain 2 of 2): as the sequence (P18850 other isoform, or with tags, fused parts or gaps |, chain 1 of 2) above

CREB1;CREB1 = biological target: T2, CREB1;CREB1 (Homo sapiens;Homo sapiens, UniProt P16220;P16220 260-327;260-327, |)
T2 sequence 1: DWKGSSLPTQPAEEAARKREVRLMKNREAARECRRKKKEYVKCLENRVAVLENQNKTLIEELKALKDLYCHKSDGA
T2 sequence 2: T2 sequence 1

CREB3;CREB3 = biological target: T3, CREB3;CREB3 (Homo sapiens;Homo sapiens, UniProt O43889;O43889 141-221;141-221, |)
T3 sequence 1: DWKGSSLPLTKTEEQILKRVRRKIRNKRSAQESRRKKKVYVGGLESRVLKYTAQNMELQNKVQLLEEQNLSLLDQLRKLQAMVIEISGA
T3 sequence 2: T3 sequence 1

ATF5;ATF6B = ATF5;ATF6B (Homo sapiens;Homo sapiens, UniProt Q9Y2D1;Q99941 199-275;316-391, |)
ATF5;ATF6B, sequence (Q99941 other isoform, or with tags, fused parts or gaps |): as the sequence (Q99941 other isoform, or with tags, fused parts or gaps |, chain 1 of 2) above

| Sequence | binding signal (ATF5;CREBZF) | binding signal (ATF6B;ATF6B) | binding signal (ATF6;ATF6) | binding signal (CREB1;CREB1) | binding signal (CREB3;CREB3) | binding signal (ATF5;ATF6B) |
| --- | --- | --- | --- | --- | --- | --- |
| ATGACGGAAT | 0.0025 relative CSI intensity (max = 1) |  |  |  |  |  |
| ATGACGTCAT | 1 relative CSI intensity (max = 1) | 0.0846 relative CSI intensity (max = 1) | 0.437 relative CSI intensity (max = 1) | 0.577 relative CSI intensity (max = 1) | 0.325 relative CSI intensity (max = 1) | 1 relative CSI intensity (max = 1) |
| ATGACGTAAT | 0.0175 relative CSI intensity (max = 1) | 0.00248 relative CSI intensity (max = 1) | 0.0093 relative CSI intensity (max = 1) | 0.00977 relative CSI intensity (max = 1) | 0.0113 relative CSI intensity (max = 1) | 0.0108 relative CSI intensity (max = 1) |
| CCTGACGTCA | 0.0084 relative CSI intensity (max = 1) | 0.00121 relative CSI intensity (max = 1) | 0.00545 relative CSI intensity (max = 1) | 0.0218 relative CSI intensity (max = 1) | 0.0218 relative CSI intensity (max = 1) | 0.0183 relative CSI intensity (max = 1) |
| ATGACGCAAT | 0.0123 relative CSI intensity (max = 1) |  | 0.00207 relative CSI intensity (max = 1) |  | 0.00195 relative CSI intensity (max = 1) | 0.00498 relative CSI intensity (max = 1) |
| ATGATGCAAT | 0.00335 relative CSI intensity (max = 1) |  |  |  |  | 0.0122 relative CSI intensity (max = 1) |
